From publication PMC4336329 (PLoS ONE, 2015) come the findings set out here.

Structures are written as SMILES. Among all 310,000 compounds or so, about 2,200 (0.71%) showed an effect of 50% or more. The effect is printed as a negative number. This is one part of a sample in which strong results are shown more often than they occur.

For the experiment, the target named is human ether-à-go-go-related gene (hERG) potassium channel (human, UniProt Q12809). As to the kind of experiment: primary screen, population patch clamp on CHO cells stably expressing hERG; higher = less effect of the substance. The method, then: Briefly, Chinese hamster ovary (CHO) cells stably expressing the hERG channel were dislodged from tissue culture flasks and dispensed into PPC plates. […] During the recording, background leak currents were estimated by a 100 ms step to -80 mV from an initial holding potential of -70 mV and subtracted from the subsequent current measurement. The campaign was conducted in two phases using slight differences in recording protocol. In the first phase, the initial voltage pulse used a 100 ms step to -30 mV from a holding potential of -70 mV, a 2 s conditioning step to +25 mV, and a 2 s test step to -30 mV. During the second phase of the screen, the potential during the conditioning step was raised to +45 mV. In both phases of the campaign, a secondary voltage pulse was applied using the same parameters as the second phase initial pulse. The initial and secondary pulses were applied in the absence of compound, and upon application of 1 μM and 10 μM test concentrations. Small molecule effects on hERG current density were quantified by […].
Sequence of human ether-à-go-go-related gene (hERG) potassium channel (Q12809 whole entry, looked up): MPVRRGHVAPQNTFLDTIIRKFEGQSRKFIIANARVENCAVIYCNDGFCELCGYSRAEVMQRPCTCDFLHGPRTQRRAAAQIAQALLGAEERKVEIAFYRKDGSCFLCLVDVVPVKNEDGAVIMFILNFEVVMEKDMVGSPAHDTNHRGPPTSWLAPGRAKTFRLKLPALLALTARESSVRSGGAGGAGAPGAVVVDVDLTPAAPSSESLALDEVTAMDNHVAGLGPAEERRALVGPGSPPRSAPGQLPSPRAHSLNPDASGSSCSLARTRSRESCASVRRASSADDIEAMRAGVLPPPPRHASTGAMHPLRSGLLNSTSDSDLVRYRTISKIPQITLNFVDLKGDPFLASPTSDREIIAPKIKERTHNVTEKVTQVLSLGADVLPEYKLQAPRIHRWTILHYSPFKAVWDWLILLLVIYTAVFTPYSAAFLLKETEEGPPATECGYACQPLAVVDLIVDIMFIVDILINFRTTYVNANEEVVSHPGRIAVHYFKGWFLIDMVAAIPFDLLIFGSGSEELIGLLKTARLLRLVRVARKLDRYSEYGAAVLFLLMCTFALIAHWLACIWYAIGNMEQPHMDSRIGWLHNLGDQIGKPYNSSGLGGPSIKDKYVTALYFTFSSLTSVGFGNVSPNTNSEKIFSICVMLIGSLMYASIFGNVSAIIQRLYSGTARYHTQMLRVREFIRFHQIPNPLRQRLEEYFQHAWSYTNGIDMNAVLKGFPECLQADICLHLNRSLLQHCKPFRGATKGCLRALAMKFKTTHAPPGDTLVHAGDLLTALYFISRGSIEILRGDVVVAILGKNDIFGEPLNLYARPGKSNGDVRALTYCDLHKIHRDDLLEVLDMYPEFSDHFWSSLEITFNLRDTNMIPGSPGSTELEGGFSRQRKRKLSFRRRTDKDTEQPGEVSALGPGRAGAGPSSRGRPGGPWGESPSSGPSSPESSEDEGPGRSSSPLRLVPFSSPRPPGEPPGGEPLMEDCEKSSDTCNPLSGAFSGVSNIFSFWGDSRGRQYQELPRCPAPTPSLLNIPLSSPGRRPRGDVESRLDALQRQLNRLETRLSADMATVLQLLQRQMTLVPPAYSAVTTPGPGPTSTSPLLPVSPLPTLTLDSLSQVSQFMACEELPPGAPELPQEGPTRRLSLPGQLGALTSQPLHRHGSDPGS
Turning to `CCN(C(=S)Nc1ccc(Oc2ccccc2)cc1)c1ccccc1`, the “hERG current change (%, negative = inhibition) at 1uM” value is listed as 21.1%. The result for `CN1CCN(c2ccccc2NC(=O)c2ccc([N+](=O)[O-])cc2Cl)CC1` reads 0.769%; that for `O=C(O)CCC(=O)NCc1cn(-c2ccccc2)nc1-c1cccc(Br)c1`, 9.76%; that for `O=C(CCc1nc(-c2ccccc2Cl)no1)NC1CCCC1`, 1.7%. The result for `CCOc1ccc(CN2CCN(CCCc3ccccc3)C(CCO)C2)cc1` (stereo not shown) reads -75.8%; that for `CN(Cc1ccccn1)C(=O)C1CCC(=O)N(Cc2cccc(F)c2)C1` (stereo not shown), 8.55%; that for `CCOc1ccc(Nc2ncnc3c2cnn3Cc2ccccc2)cc1`, 8.72%.

`Cc1c(CCOC(=O)c2ccccc2)sc[n+]1CC(=O)c1ccc(Br)cc1.[Br-]`: the “hERG current change (%, negative = inhibition) at 1uM” value is on record as -82.8%. The result for `O=C(/C=C/c1ccc([N+](=O)[O-])cc1)NCCN1C(=O)S/C(=C\c2ccc(F)cc2)C1=O` reads 2.19%; that for `CCOc1ccc(CN2CCN(CC3=Cc4cccc(OC)c4OC3)CC2CCO)cc1` (stereo not shown), -71.4%. Under `CCn1c(/C=C/N(C(C)=O)c2ccccc2)[n+](CC)c2ccc(Cl)cc21.[I-]` stands 5.77%. The result for `CCN(C(=O)C1=COCCO1)c1nc2c(C)cccc2s1` reads 0.721%. Regarding `COCCN(C(=O)CSc1nnc(-c2ccco2)n1C)c1c(N)n(CC(C)C)c(=O)[nH]c1=O`, the “hERG current change (%, negative = inhibition) at 1uM” value was 8.54%. Under `Cc1cc(=O)nc2c3ccccc3n(CC(=O)NCCCN3CCCC3=O)n12` stands 10.4%; under `CC1CCN(C(=O)COC(=O)c2cn(C)c3ccccc23)CC1`, 7.49%; under `C=CCN1N=C(c2ccc(Cl)s2)CSC1=O`, 22.3%.

For `CCOC(=O)C1(CCOc2ccccc2)CCN(Cc2ccc(O)c(OC)c2)CC1`, the “hERG current change (%, negative = inhibition) at 1uM” value is on record as -69.9%. As to `CN1CCN(C(=O)/C(=C/c2ccc(N(C)C)cc2)NC(=O)c2ccccc2)CC1`, the “hERG current change (%, negative = inhibition) at 1uM” value turned out to be 7.18%.

Regarding `Cc1ccc2[nH]c3c(=O)n(CCC4=CCCCC4)cnc3c2c1`, the “hERG current change (%, negative = inhibition) at 1uM” value was 11%.

For the compound `CN1CCC(N(C)CC(O)c2ccccc2)CC1.O=C(O)C(=O)O` (stereo not shown), the “hERG current change (%, negative = inhibition) at 1uM” value was determined as 1.81%. The result for `CCCN1C2CCCC1CC(NC(=O)c1cccc(Cl)c1)C2` (stereo not shown) reads -2.98%; that for `COc1ccc(OCC(O)CN2CCNCC2)cc1.Cl` (stereo not shown), 14.6%; that for `CCOc1ccc(Nc2nc(Cc3nnc(SCC(=O)NC4CCCCC4)n3C)cs2)cc1`, -7.35%.

Take `O=C(CN1C(=O)/C(=C2\SC(=S)N(CCS(=O)(=O)O)C2=O)c2ccccc21)Nc1cccc(Br)c1`: the “hERG current change (%, negative = inhibition) at 1uM” value was -52.8%. The result for `CCc1noc(C)c1C(=O)NNC(=O)c1cc(OC)cc(OC)c1` reads 9.15%. Under `CCN1CCN(CCCN(Cc2ccco2)C(=S)Nc2ccc(Cl)cc2)CC1` stands -18.6%. Under `O=C1C=C(c2ccc(-c3ccccc3)cc2)C[C@@H](c2ccc(Cl)cc2)C1` stands 15.9%. Turning to `Cc1csc(NC(=O)CSc2nnc(-c3ccccn3)n2-c2ccc(C)c(C)c2)n1`, the “hERG current change (%, negative = inhibition) at 1uM” value is on record as -57.4%. Under `COc1ccc(OCCSc2nc(C)c(Cc3ccccc3)c(=O)[nH]2)cc1` stands 7.38%.

On to `Cc1cc(Cl)ccc1OCCCC(=O)N1CCOCC1`, for which the “hERG current change (%, negative = inhibition) at 1uM” value was determined as -7.13%.

`COc1ccc(C(=O)C2CCCN(Cc3ccc(C)s3)C2)c(OC)c1` (stereo not shown): the “hERG current change (%, negative = inhibition) at 1uM” value is given as -2.87%. Under `COc1ccc(-c2nc(CN3CCCCC3CCc3ccccn3)c(C)o2)cc1` (stereo not shown) stands -79.4%; under `Cc1cc(C)cc(N(C(=O)CCC(=O)Nc2ccccn2)C(C(=O)NC(C)C)c2ccc(O)cc2)c1` (stereo not shown), 1.99%; under `N#Cc1ccccc1S(=O)(=O)N1CCC(C(=O)NCc2ccccc2CN2CCCC2)CC1`, -45.7%. Under `COc1c(C)cc(Br)cc1C(=O)Nc1cccc(-c2nc3ncccc3o2)c1` stands -7.42%; under `CC(C)c1ccc(N(CC(=O)Nc2ccc(S(=O)(=O)N3CCOCC3)cc2)S(C)(=O)=O)cc1`, 21.3%; under `N#CC(C(=O)NCCc1ccccc1)c1nc2ccccc2nc1N1CCCCC1` (stereo not shown), 4.11%. Regarding `COc1ccc(C(=O)C2CCCN(Cc3c[nH]c4ccccc34)C2)c(OC)c1` (stereo not shown), the “hERG current change (%, negative = inhibition) at 1uM” value is -58.8%. Under `CCOc1ccc(CN2CCC(Cc3ccccc3)CC2)cc1` stands -76.8%; under `COc1ccc(-n2c(CNC(=O)COc3ccc(Cl)cc3)n[nH]c2=S)cc1`, 16.9%.

As for `COCCCNC(=O)CN(c1cc(Cl)cc(Cl)c1)S(C)(=O)=O`, the “hERG current change (%, negative = inhibition) at 1uM” value amounted to 8.12%. The result for `Cc1ccc(-n2c(SCC(=O)NCC3CCCO3)nc3c(c2=O)SCC3)cc1` (stereo not shown) reads 2.53%. For the compound `O=C(O)C(C(O)c1ccc([N+](=O)[O-])cc1)[n+]1ccccc1.[Br-]` (stereo not shown), the “hERG current change (%, negative = inhibition) at 1uM” value is 18.1%. In the case of `N#Cc1ccc(OCC(O)CN2CCN(CC(O)COc3ccc(C#N)cc3)CC2)cc1` (stereo not shown), the “hERG current change (%, negative = inhibition) at 1uM” value is on record as -91.3%. The result for `O=c1cc(NCc2ccco2)c2ccccc2o1` reads 11.6%. The result for `COc1ccccc1CNC(=O)C(NS(=O)(=O)c1ccc2c(c1)OCCO2)C(C)C` (stereo not shown) reads 6.69%. Under `CCn1c(Cc2cccs2)nnc1SCC(=O)c1ccc(C)cc1` stands 5.59%.

`O=C(N/C(=C/c1ccc2c(c1)OCO2)C(=O)N1CCOCC1)c1cccs1`: the “hERG current change (%, negative = inhibition) at 1uM” value was 9.57%. Turning to `Cc1cccc(CN2CCN(CC(=O)NCCCN3CCN(c4ccc(F)cc4)CC3)C2=O)c1`, the “hERG current change (%, negative = inhibition) at 1uM” value is -54.5%. Consider `CS(=O)(=O)N(Cc1cccc(CN(C(C(=O)O)c2ccccc2)S(C)(=O)=O)c1)C(C(=O)O)c1ccccc1` (stereo not shown), for which the “hERG current change (%, negative = inhibition) at 1uM” value was 16.9%. Under `CCN(CC1CCCO1)C(=O)c1cc(COc2ccc(F)cc2F)on1` (stereo not shown) stands 2.73%; under `COc1ccc(-c2noc(CSc3nc4ccccc4c(=O)n3-c3ccccc3)n2)cc1`, 1.58%; under `O=C(CCN1CCCCC1)NCC(=O)Nc1ccc(Br)cc1C(=O)c1ccccc1`, -78.1%. Under `Cc1ccc2nc3c(cc(C(=O)NC4CCCC4)c(=N)n3C3CCCCC3)c(=O)n2c1` stands -86.2%. Under `O=C(O)C1CC=CCC1C(=O)N1CCCC1` (stereo not shown) stands -1.33%; under `CCOC(=O)C1(CCCc2ccccc2)CCN(Cc2cnn(C)c2)CC1`, -46.4%; under `CCOCCCNC(=S)Nc1ccc2nc(N3CCN(CC)CC3)cc(C)c2c1`, 10.7%. Regarding `C=CCc1ccc(OCC(O)CN2CCN(Cc3ccccc3)CC2)c(OC)c1.Cl` (stereo not shown), the “hERG current change (%, negative = inhibition) at 1uM” value is listed as -10.6%.

With `COCCn1cc(C(=O)NCc2ccco2)c2c3ccccc3n(C)c2c1=O`, the “hERG current change (%, negative = inhibition) at 1uM” value is listed as 5.73%. The result for `COc1ccccc1N1CCN(C(=O)c2cn(C)c3ccc(S(=O)(=O)N4CCOCC4)cc3c2=O)CC1` reads 13.1%. The result for `NC(=O)c1ccc(NC(=O)CCC(=O)c2cccs2)cc1` reads 9.21%; that for `Cc1ccc(C(=O)N/C(=C\c2cccc([N+](=O)[O-])c2)C(=O)NCc2ccncc2)cc1`, -65.3%. Take `COc1ccc(Nc2nc(N)nc(CN3CCOCC3)n2)cc1`: the “hERG current change (%, negative = inhibition) at 1uM” value is on record as 1.93%. For the compound `COc1cccc(/C=C/C(=O)OCC(=O)NC2CC2)c1`, the “hERG current change (%, negative = inhibition) at 1uM” value was 10.5%. The result for `CCOC(=O)C1(CCc2ccccc2)CCN(Cc2ccc(NC(C)=O)cc2)CC1` reads -72.5%; that for `CCC12CCCN3CCc4c(n(c5ccccc45)C(O)(C(=O)OC)C1)C32` (stereo not shown), -2.18%. The result for `CCOC(=O)N1CCN(C(=O)C2CCCN(Cc3nc(-c4ccc(Cl)cc4)oc3C)C2)CC1` (stereo not shown) reads -57.7%; that for `CCN1/C(=C(\O)c2ccccc2)C(=O)c2ccccc2S1(=O)=O`, 13.6%; that for `O=C1CC(N2CCN(C/C=C/c3ccccc3)CC2)C(=O)N1Cc1ccc(N2CCCC2=O)cc1` (stereo not shown), -13%. `C=CCN(CC=C)CCOc1ccccc1[N+](=O)[O-].O=C(O)C(=O)O`: the “hERG current change (%, negative = inhibition) at 1uM” value was found to be 1.55%. Under `CCN(CC)CCn1c(NC(=O)c2ccc(Cl)cc2)nc2ccccc21` stands -0.305%; under `Cc1noc(C)c1CSCC(=O)N1CCN(c2ccc(F)cc2)CC1`, -17.9%.

For `COc1ccc(CNC(=O)CCC(=O)N2CC(C)Oc3ccccc32)cc1` (stereo not shown), the “hERG current change (%, negative = inhibition) at 1uM” value was -0.874%. With `CC1CC(C)CN(Cc2nc(N)nc(Nc3ccccc3)n2)C1` (stereo not shown), the “hERG current change (%, negative = inhibition) at 1uM” value is reported as -52.3%. Under `CCOc1ccccc1OCC(=O)Nc1ccc(S(=O)(=O)Nc2nc(C)cc(C)n2)cc1` stands 0.94%; under `COc1ccc(/C=C(\NC(=O)c2ccc(C)cc2)C(=O)NCCCn2ccnc2)cc1OC`, 12.1%; under `COc1ccc(/C=N/NC(=O)c2ccncc2)cc1CN1CCOCC1`, 6.59%. The result for `CCCC(=O)NC(=S)Nc1ccc(NC(=O)c2cccs2)cc1` reads -3.11%. Under `COc1ccc(O)c(/C=N/NC(=O)CN2CCS(=O)(=O)CC2)c1` stands 15.5%; under `COc1ccc(CNC(=O)C2(CC3CC(c4ccccc4)=NO3)CCN(C(=O)C3CCCC3)CC2)cc1` (stereo not shown), -67.1%; under `Cn1c(CC(=O)Nc2ccc(Cl)c(Cl)c2)nnc1SCC(=O)NCc1ccccc1`, 9.85%. In the case of `Cl.Clc1ccc(OCCCCN2CCc3ccccc3C2)cc1`, the “hERG current change (%, negative = inhibition) at 1uM” value stood at -8.64%. The result for `CC(=O)Nc1cccc(NC(=O)CSc2nccn2Cc2ccccc2)c1` reads 14.4%.

Take `c1ccc2c(c1)CCN(c1nc(CN3CCOCC3)nc3sc4c(c13)CCCC4)C2`: the “hERG current change (%, negative = inhibition) at 1uM” value is listed as 14.5%. For the compound `CC(C)c1ccc(NC(=O)CSc2nnc(-c3ccccn3)n2C)cc1`, the “hERG current change (%, negative = inhibition) at 1uM” value is -4.65%. Under `O=C(NC1CCCCC1)c1ccc(NS(=O)(=O)c2cccc3cccnc23)cc1` stands 12.5%; under `CSc1nc(NCc2ccco2)c2c3c(sc2n1)CN(C)CC3`, -38.8%; under `CCN(CC)CCCN(C(=O)c1ccc(OC)cc1)c1nc(-c2ccc(OC)cc2)cs1`, -15.5%. The result for `S=C(Nc1ccc(Cl)cc1Cl)Nc1ccccc1Oc1ccccc1` reads 12.4%; that for `NC(=O)c1ccc(NC(=O)CCCNC(=O)c2ccc(Cl)cc2)cc1`, 16.6%. In the case of `c1ccc(CN2C3=NCCN3c3ccccc32)cc1`, the “hERG current change (%, negative = inhibition) at 1uM” value is 2.38%.
